Data as given in PubChem BioAssay AID449762 (Southern Research Specialized Biocontainment Screening …, 2010).
Several values for one entry are separate records, joined by “and”; a condition that tells them apart may be missing. Equal values may be shown once. Screen size: about 330,000 compounds; about 1,900 (0.58%) were called active. About 4% were inconclusive and are not listed. Cut-off read from the data, not from the text of the source: inconclusive = inhibition above about 70% without an active follow-up result; inactive = below that. Not all results are given here. Measured potencies and affinities stand elsewhere.

Test: M. tuberculosis growth inhibition, HTS (AID 449762);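 note: bacterial growth assessed after seven days of incubation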
Details: M. tuberculosis H37Rv growth inhibition, 7H9 media; at 25 µM; active compounds read high

| SMILES | inhibition |
| --- | --- |
| C=CCN(CC=C)C(=O)C[n+]1ccc(C(N)=O)cc1 | 6.91% (inactive) |
| COCCN1C(=O)C(=O)/C(=C(/O)c2ccc(S(=O)(=O)N3CCCCC3)cc2)C1c1ccc(O)c(OC)c1 (centres undefined) | -2.3% (inactive) |
| CN(c1ccccc1)S(=O)(=O)c1cccc(NC(=O)CSc2nnc(N)s2)c1 | 3.34% (inactive) |
| O=C(CC1(O)C(=O)Nc2ccc(Br)cc21)c1ccc2c(c1)OCO2 (centres undefined) | -6.14% (inactive) |
| O=C1Nc2ccc(Br)cc2/C1=C/c1ccc(C(=O)O)cc1 | 0.13% (inactive) |
| CC(C)C(=O)Nc1c2c(nn1-c1ccc([N+](=O)[O-])cc1)CS(=O)(=O)C2 | 3.07% (inactive) |
| Cc1ccc(F)cc1NC(=O)c1c(-c2ccccc2)noc1C | -8.46% (inactive) |
| CCOc1ccc(C(=O)Nc2ccc3nc(N4CCN(CC)CC4)cc(C)c3c2)cc1 | 43.7% (inactive) |
| CCOc1[nH]n(-c2ccccc2)c(=O)c1C=Nc1ccc(C)cc1 | 9.52% (inactive) |
| CCOc1[nH]n(-c2ccccc2)c(=O)c1C=Nc1ccccc1 | 19% (inactive) |
| Cc1ccccc1-n1c(-c2ccc([N+](=O)[O-])cc2)nc2ccccc2c1=O | 2.55% (inactive) |
| COc1ccc(NC(C)=O)c(C)c1 | -2.52% (inactive) |
| c1ccc(-c2nc(-c3ccncc3)n[nH]2)nc1 | -0.34% (inactive) |
| c1ccc(-c2n[nH]c(-c3ccccn3)n2)nc1 | -3.4% (inactive) and -2.35% (inactive) |
| O=C(NCc1ccccc1F)c1cc(=O)[nH]c2ccccc12 | 1.18% (inactive) |
| Cc1ccc2nsnc2c1S(=O)(=O)N1CCOCC1 | -4.54% (inactive) |
| COc1ccc(CCNC(=O)c2ccc(CNS(=O)(=O)c3cc(C)ccc3C)cc2)cc1OC | -3.98% (inactive) |
| O=S(=O)(Nc1ccccn1)c1ccc(Br)cc1 | 10.2% (inactive) |
| Cc1c(NS(=O)(=O)c2ccc(Br)cc2)c(=O)n(-c2ccccc2)n1C | 0.05% (inactive) |
| O=C(c1cc(F)ccc1F)C1CCCN(CCCc2ccccc2)C1 (centres undefined) | 10.3% (inactive) |

| SMILES | inhibition |
| --- | --- |
| CC(CCc1ccccc1)NC(=O)COC(=O)C1CCC(C(C)(C)C)CC1 (centres undefined) | 6.62% (inactive) |
| CN1CCc2c(OCC(=O)N3CCC(Cc4ccccc4)CC3)cccc2C1=O | 5.02% (inactive) |
| Cc1cc(NC(=O)c2ccc(C)s2)n(-c2nc3ccccc3[nH]2)n1 | 56.9% (inactive) |
| Cc1cc(NC(=O)c2cccs2)n(-c2nc3ccccc3[nH]2)n1 | 57.9% (inactive) |
| CCn1nnnc1SCC(=O)N1CCCCC1 | 0.5% (inactive) |
| O=C1NC(=Nc2ccccc2)SC1Cc1ccccc1 (centres undefined) | -10.5% (inactive) |
| O=C1N/C(=N/N=C/c2ccc(O)cc2)SC1Cc1ccccc1 (centres undefined) | -5.03% (inactive) |
| CCC(Sc1nc2ccc(N)cc2s1)C(=O)Nc1nccs1 (centres undefined) | 61% (inactive) |
| C[n+]1cnn2c1SCC1(COC1)C2 | 3.72% (inactive) |
| O=C(CNC(=O)c1ccc(Cl)cc1)c1ccccc1 | -1.27% (inactive) |
| O=C(CNC(=O)c1ccc(F)cc1)c1ccc(Cl)cc1 | 6.46% (inactive) |
| C=C(C)Cn1c(C)cc(C)c(S(=O)(=O)c2cccc(C)c2)c1=O | -7.99% (inactive) |
| CCOc1cc(CNc2ccc(Br)cc2)cc(Br)c1OCC(=O)NC(C)(C)C | -3.44% (inactive) |
| CC(=O)c1ccc(N2CCN(C(=O)c3cc4c(C)nc5ccccc5c4o3)CC2)cc1 | 4.42% (inactive) |
| Cc1nc2ccccc2c2oc(C(=O)N3CCN(c4ccc([N+](=O)[O-])cc4)CC3)cc12 | 26.2% (inactive) |
| O=C(CCS(=O)(=O)c1ccc(Cl)cc1)N1CCN(c2ccccc2F)CC1 | -3.9% (inactive) |
| COc1ccc(OC)c(CN2CCN(C(=O)CCNC(=O)c3ccc(Br)cc3)CC2)c1 | -2.93% (inactive) |
| COc1ccc(OC)c(CN2CCN(C(=O)CNC(=O)c3cc(C)cc(C)c3)CC2)c1 | 1.7% (inactive) |
| CCc1cc(C(=O)NN2C(=O)NC3(CCCCC3)C2=O)sc1C | -5.54% (inactive) |
| Cc1ccc(NC(=O)c2sc(Cl)nc2-c2ccccc2)cc1 | 1.87% (inactive) |

| SMILES | inhibition |
| --- | --- |
| O=C(NC1CCCCCC1)c1cc(S(=O)(=O)N2CCOCC2)ccc1N1CCCCC1 | -7.36% (inactive) |
| CCCCCCCNC(=O)C1(CC2CC(c3ccccc3)=NO2)CCNCC1 (centres undefined) | -6.2% (inactive) |
| CCCCCCCNC(=O)C1(CC2CC(c3cccc(Br)c3)=NO2)CCN(C(=O)Cc2ccc(F)cc2)CC1 (centres undefined) | 1.04% (inactive) |
| Cc1ccc(-n2c(SCC(=O)NCCN3C(=O)CSC3=O)nnc2-c2ccccc2)cc1 | -2.1% (inactive) |
| O=C(Nc1ccc(-c2csc(Nc3ccccc3)n2)cc1)c1cccc(C(F)(F)F)c1 | 1.22% (inactive) |
| O=C(Nc1ccc(-c2csc(Nc3cccc(C(F)(F)F)c3)n2)cc1)c1ccccc1 | 50.9% (inactive) |
| O=C(N/N=C1\CCCc2ccccc21)c1ccccc1Cl | 5.05% (inactive) |
| Cc1ccc(C(=O)N/N=C2\CCCc3ccccc32)c(C)c1 | -7.5% (inactive) |
| CCOc1ccc(CN(C)C(=O)c2cccnc2OCC)cc1OC | -1.02% (inactive) |
| CCOc1ccc(C(C)NC(=O)Nc2ccc(F)cc2F)cc1 (centres undefined) | 6.1% (inactive) |
| C(=N\Nc1nc2ccccc2[nH]1)/c1ccccc1 | 33.3% (inactive) |
| Cn1c(/C=N/c2nc3ccccc3[nH]2)nc2ccccc21 | 43.9% (inactive) |
| CCOc1ccc(OCCNC(=O)C(NC(=O)c2c(F)cccc2F)C(C)C)cc1 (centres undefined) | -12.3% (inactive) |
| COc1ccc(Nc2nnc(SC(C)C(=O)NC3CC3)s2)cc1 (centres undefined) | -1.49% (inactive) |
| Cc1c(NC(=S)N/N=C/c2cccc(O)c2)c(=O)n(-c2ccccc2)n1C | -10.1% (inactive) |
| N=c1c2c(-c3ccccc3)c(-c3ccccc3)n(Cc3ccco3)c2ncn1CCCO | 16.4% (inactive) |
| N=c1c2c(-c3ccccc3)c(-c3ccccc3)n(Cc3ccco3)c2ncn1CCO | 52.9% (inactive) |
| O=C(Oc1ccccc1C(=S)N1CCOCC1)c1ccc([N+](=O)[O-])cc1[N+](=O)[O-] | 38.5% (inactive) |
| O=C(C1=C(O)C(=O)N(CCOCCO)C1c1cccc([N+](=O)[O-])c1)c1cccs1 (centres undefined) | -3.54% (inactive) |
